# Experimental data: PMC7862700, “An all-to-all approach to the identification of sequence-specific readers for epigenetic DNA modifications on cytosine”
# How the values were obtained:
# Experiment in all cases: DAPPL (digital affinity profiling via proximity ligation, sequencing); 10 mM Tris-HCl pH 7.5, 50 mM NaCl, 1 mM DTT, 4% glycerol, room temperature, 30 min; GST-TFs on glutathione beads, 16-mer random dsDNA library, 0.1% formaldehyde crosslink after washing; high values mean tight binding
# FLI1 = target: T1, FLI1 (Homo sapiens, UniProt Q01543 1-452); settings: protein: recombinant; tags: N-terminal GST; dsDNA, one strand shown
# T1 sequence: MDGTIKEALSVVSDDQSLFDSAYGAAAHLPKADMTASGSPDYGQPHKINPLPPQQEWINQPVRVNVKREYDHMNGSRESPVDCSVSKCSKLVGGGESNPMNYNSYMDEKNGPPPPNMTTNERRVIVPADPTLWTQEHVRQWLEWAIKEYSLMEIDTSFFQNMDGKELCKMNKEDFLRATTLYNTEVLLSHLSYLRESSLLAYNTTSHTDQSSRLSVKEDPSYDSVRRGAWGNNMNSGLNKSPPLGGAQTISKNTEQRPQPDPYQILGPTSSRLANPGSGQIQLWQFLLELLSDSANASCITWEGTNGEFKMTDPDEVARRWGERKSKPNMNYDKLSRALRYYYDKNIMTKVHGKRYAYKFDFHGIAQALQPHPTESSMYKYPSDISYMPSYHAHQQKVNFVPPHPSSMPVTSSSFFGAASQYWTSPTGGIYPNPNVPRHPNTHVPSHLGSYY
# In short: (§1)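 GST fusions of human transcription factors were expressed in yeast and captured with glutathione beads. Once given DNA barcodes and pooled alongside a tag-only sample, they were incubated for 30 min at room temperature with 200 nmole of a random double-stranded 16-mer DNA library in Tris/NaCl/DTT/glycerol buffer, then washed, crosslinked (0.1% formaldehyde), proximity-ligated, PCR-amplified and sequenced on an Illumina NextSeq500. The binding signal of each hexamer is its read frequency for a factor divided by its frequency for the tag-only sample.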
# ELK1 = target: T2, ELK1 (Homo sapiens, UniProt P19419 1-428); settings: protein: recombinant; tags: N-terminal GST; dsDNA, one strand shown
# T2 sequence: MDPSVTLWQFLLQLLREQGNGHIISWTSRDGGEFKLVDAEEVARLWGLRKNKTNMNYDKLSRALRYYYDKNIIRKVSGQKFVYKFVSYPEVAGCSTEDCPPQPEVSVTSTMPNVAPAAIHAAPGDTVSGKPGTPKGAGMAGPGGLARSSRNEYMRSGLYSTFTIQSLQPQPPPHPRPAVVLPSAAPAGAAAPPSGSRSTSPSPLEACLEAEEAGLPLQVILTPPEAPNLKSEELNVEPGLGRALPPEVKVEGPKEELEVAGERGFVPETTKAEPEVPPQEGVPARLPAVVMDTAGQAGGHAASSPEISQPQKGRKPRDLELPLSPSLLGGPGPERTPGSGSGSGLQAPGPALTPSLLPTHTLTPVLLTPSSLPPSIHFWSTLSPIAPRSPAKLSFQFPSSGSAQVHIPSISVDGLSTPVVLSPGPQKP
# In short: as §1
# GABPA = target: T3, GABPA (Homo sapiens, UniProt Q06546 1-454); settings: protein: recombinant; tags: N-terminal GST; dsDNA, one strand shown
# T3 sequence: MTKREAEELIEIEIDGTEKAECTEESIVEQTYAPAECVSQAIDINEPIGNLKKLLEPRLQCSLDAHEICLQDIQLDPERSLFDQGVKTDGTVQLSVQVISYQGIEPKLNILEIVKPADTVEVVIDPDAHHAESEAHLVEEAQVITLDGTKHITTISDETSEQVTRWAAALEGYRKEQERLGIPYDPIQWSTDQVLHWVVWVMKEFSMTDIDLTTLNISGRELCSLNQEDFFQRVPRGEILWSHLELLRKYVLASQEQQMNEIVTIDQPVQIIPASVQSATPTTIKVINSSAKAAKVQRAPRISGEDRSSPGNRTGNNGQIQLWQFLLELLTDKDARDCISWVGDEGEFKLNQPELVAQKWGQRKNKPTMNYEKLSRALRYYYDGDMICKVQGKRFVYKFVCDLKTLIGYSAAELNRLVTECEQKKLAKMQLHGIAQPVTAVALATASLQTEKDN
# In short: as §1
# ERG = target: T4, ERG (Homo sapiens, UniProt P11308 1-479); settings: protein: recombinant; tags: N-terminal GST; dsDNA, one strand shown
# T4 sequence: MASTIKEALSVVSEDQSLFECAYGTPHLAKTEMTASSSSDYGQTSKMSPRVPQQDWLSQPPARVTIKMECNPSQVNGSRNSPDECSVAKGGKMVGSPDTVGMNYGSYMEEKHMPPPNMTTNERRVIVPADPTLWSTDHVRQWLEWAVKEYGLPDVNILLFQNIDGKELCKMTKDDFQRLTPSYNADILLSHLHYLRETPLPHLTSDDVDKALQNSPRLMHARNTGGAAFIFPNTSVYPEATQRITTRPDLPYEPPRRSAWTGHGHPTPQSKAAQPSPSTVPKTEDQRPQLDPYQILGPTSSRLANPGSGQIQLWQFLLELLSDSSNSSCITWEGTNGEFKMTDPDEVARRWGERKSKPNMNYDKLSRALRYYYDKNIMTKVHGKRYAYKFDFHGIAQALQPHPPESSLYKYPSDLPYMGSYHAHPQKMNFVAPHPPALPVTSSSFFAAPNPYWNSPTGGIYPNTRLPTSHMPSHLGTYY
# In short: as §1
# ELF1 = ELF1 (Homo sapiens, UniProt P32519 1-619); settings: protein: recombinant; tags: N-terminal GST; dsDNA, one strand shown
# In short: as §1
# EHF = target: T5, EHF (Homo sapiens, UniProt Q9NZC4 1-300); settings: protein: recombinant; tags: N-terminal GST; dsDNA, one strand shown
# T5 sequence: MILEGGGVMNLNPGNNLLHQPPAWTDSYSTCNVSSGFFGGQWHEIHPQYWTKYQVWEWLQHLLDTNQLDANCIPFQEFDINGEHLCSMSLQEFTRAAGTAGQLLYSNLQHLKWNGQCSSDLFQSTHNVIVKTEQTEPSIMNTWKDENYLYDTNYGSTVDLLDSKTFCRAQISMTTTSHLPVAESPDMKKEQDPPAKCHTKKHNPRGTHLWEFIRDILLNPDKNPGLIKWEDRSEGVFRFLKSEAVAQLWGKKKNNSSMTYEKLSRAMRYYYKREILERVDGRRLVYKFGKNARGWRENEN
# In short: as §1
# SPI1 = SPI1 (Homo sapiens, UniProt P17947 1-270); settings: protein: recombinant; tags: N-terminal GST; dsDNA, one strand shown
# In short: as §1
# SPIB = SPIB (Homo sapiens, UniProt Q01892 1-262); settings: protein: recombinant; tags: N-terminal GST; dsDNA, one strand shown
# In short: as §1
# ELK3 = target: T6, ELK3 (Homo sapiens, UniProt P41970 1-407); settings: protein: recombinant; tags: N-terminal GST; dsDNA, one strand shown
# T6 sequence: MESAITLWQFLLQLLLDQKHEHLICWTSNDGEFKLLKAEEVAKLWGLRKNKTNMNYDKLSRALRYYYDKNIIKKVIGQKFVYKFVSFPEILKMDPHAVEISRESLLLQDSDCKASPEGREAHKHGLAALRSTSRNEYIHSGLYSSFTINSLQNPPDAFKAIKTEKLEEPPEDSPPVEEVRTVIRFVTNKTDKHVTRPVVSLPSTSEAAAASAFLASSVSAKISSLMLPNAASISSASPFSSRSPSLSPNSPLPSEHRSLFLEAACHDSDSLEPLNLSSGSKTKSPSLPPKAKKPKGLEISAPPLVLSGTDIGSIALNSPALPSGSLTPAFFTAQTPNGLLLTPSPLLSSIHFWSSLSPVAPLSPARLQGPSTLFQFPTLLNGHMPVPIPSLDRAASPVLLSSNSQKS
# In short: as §1
# FEV = target: T7, FEV (Homo sapiens, UniProt Q99581 1-238); settings: protein: recombinant; tags: N-terminal GST; dsDNA, one strand shown
# T7 sequence: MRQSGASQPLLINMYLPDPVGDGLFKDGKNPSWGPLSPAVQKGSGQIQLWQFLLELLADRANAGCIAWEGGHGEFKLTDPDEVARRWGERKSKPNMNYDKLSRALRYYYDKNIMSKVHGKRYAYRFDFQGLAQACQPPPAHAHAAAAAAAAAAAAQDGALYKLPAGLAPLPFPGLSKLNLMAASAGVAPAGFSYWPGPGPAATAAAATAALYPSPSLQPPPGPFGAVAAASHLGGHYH
# In short: as §1
# ETV5 = ETV5 (Homo sapiens, UniProt P41161 1-510); settings: protein: recombinant; tags: N-terminal GST; dsDNA, one strand shown
# In short: as §1
# HSF1 = HSF1 (Homo sapiens, UniProt Q00613 1-529); settings: protein: recombinant; tags: N-terminal GST; chain copies: 3; dsDNA, one strand shown
# In short: as §1
# SPIC = target: T8, SPIC (Homo sapiens, UniProt Q8N5J4 1-248); settings: protein: recombinant; tags: N-terminal GST; dsDNA, one strand shown
# T8 sequence: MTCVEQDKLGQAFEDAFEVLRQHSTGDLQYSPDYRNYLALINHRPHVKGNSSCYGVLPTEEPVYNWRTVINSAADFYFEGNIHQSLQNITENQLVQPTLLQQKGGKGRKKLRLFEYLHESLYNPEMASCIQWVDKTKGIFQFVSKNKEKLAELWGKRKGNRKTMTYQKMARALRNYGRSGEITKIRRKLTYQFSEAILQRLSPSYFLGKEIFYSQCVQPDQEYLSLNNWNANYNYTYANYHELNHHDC
# In short: as §1
# ELF4 = ELF4 (Homo sapiens, UniProt Q99607 1-663); settings: protein: recombinant; tags: N-terminal GST; dsDNA, one strand shown
# In short: as §1
# ELK4 = target: T9, ELK4 (Homo sapiens, UniProt P28324-2 1-405); settings: protein: recombinant; tags: N-terminal GST; dsDNA, one strand shown
# T9 sequence: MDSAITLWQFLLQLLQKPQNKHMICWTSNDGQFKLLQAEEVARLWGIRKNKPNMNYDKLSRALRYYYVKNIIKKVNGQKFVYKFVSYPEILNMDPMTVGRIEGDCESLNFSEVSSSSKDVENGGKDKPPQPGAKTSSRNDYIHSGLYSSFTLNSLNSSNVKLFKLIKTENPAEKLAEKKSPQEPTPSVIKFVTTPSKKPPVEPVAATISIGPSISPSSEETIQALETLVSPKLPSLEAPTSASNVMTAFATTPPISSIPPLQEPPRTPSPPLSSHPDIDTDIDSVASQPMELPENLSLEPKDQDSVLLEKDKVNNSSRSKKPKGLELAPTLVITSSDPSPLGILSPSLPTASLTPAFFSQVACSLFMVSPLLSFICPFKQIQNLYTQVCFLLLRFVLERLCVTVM
# In short: as §1
# ETV2 = target: T10, ETV2 (Homo sapiens, UniProt O00321 1-342); settings: protein: recombinant; tags: N-terminal GST; dsDNA, one strand shown
# T10 sequence: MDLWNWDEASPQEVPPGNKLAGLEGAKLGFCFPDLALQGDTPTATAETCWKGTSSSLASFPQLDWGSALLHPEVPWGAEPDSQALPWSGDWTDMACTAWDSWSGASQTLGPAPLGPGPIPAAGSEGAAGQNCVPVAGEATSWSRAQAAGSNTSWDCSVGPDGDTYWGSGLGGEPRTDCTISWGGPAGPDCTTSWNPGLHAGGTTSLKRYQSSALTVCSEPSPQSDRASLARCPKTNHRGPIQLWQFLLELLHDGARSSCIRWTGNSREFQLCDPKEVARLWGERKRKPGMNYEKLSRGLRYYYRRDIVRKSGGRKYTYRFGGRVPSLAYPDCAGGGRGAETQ
# In short: as §1
# ELF3 = target: T11, ELF3 (Homo sapiens, UniProt P78545 1-371); settings: protein: recombinant; tags: N-terminal GST; dsDNA, one strand shown
# T11 sequence: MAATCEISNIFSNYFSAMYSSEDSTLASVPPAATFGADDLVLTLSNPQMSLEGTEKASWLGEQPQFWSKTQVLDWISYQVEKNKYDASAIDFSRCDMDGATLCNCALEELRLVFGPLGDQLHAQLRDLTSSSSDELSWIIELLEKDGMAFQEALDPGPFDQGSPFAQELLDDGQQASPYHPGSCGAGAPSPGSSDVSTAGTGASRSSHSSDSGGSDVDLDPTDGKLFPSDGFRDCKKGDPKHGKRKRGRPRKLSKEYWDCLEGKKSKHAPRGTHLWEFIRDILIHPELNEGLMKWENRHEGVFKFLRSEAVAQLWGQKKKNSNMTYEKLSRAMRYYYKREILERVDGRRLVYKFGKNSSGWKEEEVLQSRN
# In short: as §1
# CRX = CRX (Homo sapiens, UniProt O43186 1-299); settings: protein: recombinant; tags: N-terminal GST; dsDNA, one strand shown
# In short: as §1
# ETV1 = ETV1 (Homo sapiens, UniProt P50549 1-477); settings: protein: recombinant; tags: N-terminal GST; dsDNA, one strand shown
# In short: as §1
# CRX, sequence (O43186 whole entry): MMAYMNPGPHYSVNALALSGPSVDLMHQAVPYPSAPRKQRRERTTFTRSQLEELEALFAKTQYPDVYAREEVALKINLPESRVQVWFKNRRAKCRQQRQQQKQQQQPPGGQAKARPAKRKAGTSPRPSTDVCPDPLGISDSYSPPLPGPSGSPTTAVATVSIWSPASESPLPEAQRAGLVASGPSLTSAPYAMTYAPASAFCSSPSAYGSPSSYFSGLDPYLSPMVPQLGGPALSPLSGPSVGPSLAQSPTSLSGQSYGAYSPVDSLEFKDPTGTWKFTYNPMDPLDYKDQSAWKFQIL
# ETV5, sequence (P41161 whole entry): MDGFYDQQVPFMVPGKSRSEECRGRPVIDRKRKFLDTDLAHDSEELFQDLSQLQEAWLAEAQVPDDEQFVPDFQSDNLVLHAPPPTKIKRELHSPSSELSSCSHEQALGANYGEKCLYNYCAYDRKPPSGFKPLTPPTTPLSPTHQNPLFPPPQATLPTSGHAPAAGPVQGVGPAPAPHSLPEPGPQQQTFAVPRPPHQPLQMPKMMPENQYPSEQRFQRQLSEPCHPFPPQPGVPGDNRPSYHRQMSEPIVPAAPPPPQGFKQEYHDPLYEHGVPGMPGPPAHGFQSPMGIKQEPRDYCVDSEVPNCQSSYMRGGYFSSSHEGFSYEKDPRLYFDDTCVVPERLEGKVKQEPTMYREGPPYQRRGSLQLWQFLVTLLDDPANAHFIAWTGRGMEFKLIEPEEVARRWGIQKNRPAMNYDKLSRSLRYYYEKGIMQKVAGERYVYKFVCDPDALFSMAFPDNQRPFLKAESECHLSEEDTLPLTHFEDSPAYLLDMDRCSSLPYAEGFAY
# ETV1, sequence (P50549 whole entry): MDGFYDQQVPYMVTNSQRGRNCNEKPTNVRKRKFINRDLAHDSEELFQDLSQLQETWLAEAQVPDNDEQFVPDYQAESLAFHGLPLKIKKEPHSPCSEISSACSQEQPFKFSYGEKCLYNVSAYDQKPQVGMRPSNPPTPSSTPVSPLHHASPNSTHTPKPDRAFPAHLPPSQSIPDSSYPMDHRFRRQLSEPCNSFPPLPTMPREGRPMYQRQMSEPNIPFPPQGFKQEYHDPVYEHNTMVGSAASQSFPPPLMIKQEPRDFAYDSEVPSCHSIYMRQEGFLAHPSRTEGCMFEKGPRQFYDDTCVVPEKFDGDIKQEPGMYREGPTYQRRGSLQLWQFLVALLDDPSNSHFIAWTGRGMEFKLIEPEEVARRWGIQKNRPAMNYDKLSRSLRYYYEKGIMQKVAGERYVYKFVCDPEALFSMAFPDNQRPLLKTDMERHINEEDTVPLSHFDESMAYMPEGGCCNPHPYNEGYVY
# ELF4, sequence (Q99607 whole entry): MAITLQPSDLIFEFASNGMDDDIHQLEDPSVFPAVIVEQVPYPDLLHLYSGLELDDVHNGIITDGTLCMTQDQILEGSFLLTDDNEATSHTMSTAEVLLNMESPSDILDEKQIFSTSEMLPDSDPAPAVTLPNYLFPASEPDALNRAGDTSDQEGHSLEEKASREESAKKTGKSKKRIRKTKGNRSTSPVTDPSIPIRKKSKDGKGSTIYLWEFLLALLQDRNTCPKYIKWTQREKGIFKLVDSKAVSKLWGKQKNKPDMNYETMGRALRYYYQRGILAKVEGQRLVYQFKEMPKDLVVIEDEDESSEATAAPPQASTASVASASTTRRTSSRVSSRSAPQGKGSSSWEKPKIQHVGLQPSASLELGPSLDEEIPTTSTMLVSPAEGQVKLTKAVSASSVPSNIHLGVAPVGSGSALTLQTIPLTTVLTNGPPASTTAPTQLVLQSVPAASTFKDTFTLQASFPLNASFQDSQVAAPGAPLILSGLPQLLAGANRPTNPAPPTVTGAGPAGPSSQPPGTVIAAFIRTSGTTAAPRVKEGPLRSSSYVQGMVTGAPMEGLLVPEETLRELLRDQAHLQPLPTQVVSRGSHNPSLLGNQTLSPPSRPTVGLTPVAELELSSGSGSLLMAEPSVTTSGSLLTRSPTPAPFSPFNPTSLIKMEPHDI
# SPIB, sequence (Q01892 whole entry): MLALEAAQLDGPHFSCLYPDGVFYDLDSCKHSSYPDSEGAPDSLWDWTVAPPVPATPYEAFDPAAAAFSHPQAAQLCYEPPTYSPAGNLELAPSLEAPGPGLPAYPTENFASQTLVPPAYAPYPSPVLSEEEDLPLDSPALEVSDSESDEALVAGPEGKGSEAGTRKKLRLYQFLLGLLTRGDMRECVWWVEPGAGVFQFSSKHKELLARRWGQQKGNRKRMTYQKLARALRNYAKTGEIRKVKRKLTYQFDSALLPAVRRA
# HSF1, sequence (Q00613 whole entry): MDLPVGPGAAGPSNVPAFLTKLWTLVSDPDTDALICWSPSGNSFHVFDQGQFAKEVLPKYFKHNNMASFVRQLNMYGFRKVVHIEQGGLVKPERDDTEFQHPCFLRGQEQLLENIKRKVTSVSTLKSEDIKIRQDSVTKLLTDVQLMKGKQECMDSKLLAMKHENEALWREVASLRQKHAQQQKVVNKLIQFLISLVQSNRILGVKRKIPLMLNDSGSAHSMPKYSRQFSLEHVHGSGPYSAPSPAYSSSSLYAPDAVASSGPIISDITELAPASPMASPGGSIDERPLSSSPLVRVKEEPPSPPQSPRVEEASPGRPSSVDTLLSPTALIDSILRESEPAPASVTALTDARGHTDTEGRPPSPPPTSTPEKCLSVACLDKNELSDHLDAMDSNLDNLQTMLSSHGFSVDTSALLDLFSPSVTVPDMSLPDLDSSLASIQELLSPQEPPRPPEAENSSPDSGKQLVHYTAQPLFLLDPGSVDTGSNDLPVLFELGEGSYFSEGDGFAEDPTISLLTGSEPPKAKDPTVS
# ELF1, sequence (P32519 whole entry): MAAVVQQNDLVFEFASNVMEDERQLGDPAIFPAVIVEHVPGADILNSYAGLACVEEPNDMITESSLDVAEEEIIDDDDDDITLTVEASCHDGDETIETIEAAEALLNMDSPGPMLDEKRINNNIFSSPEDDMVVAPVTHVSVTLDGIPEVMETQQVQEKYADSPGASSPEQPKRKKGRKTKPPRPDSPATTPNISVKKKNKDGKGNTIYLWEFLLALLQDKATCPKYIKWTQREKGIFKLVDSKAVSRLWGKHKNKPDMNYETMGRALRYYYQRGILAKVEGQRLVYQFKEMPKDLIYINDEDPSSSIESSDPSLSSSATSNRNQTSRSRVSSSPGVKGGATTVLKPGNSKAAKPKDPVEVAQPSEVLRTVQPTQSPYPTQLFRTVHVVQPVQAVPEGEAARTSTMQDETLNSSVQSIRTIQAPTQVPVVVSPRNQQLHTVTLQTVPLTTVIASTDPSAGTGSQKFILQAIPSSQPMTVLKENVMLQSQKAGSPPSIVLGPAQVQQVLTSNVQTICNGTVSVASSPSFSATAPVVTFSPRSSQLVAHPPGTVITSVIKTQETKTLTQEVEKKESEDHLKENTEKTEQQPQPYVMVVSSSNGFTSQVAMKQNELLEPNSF
sequence,measurement,setting,value
CACTAT,binding signal,FLI1,"1.23 fold enrichment (6-mer frequency, TF over GST control)"
same,binding signal,ELK1,"1.18 fold enrichment (6-mer frequency, TF over GST control)"
same,binding signal,GABPA,"1.31 fold enrichment (6-mer frequency, TF over GST control)"
same,binding signal,ERG,"1.18 fold enrichment (6-mer frequency, TF over GST control)"
same,binding signal,ELF1,"1.26 fold enrichment (6-mer frequency, TF over GST control)"
same,binding signal,EHF,"1.16 fold enrichment (6-mer frequency, TF over GST control)"
same,binding signal,SPI1,"1.25 fold enrichment (6-mer frequency, TF over GST control)"
same,binding signal,SPIB,"1.17 fold enrichment (6-mer frequency, TF over GST control)"
same,binding signal,ELK3,"1.24 fold enrichment (6-mer frequency, TF over GST control)"
same,binding signal,FEV,"1.21 fold enrichment (6-mer frequency, TF over GST control)"
same,binding signal,ETV5,"1.2 fold enrichment (6-mer frequency, TF over GST control)"
same,binding signal,HSF1,"1.05 fold enrichment (6-mer frequency, TF over GST control)"
same,binding signal,SPIC,"1.2 fold enrichment (6-mer frequency, TF over GST control)"
same,binding signal,ELF4,"1.26 fold enrichment (6-mer frequency, TF over GST control)"
same,binding signal,ELK4,"1.25 fold enrichment (6-mer frequency, TF over GST control)"
same,binding signal,ETV2,"1.09 fold enrichment (6-mer frequency, TF over GST control)"
same,binding signal,ELF3,"1.32 fold enrichment (6-mer frequency, TF over GST control)"
same,binding signal,CRX,"1.05 fold enrichment (6-mer frequency, TF over GST control)"
same,binding signal,ETV1,"1.14 fold enrichment (6-mer frequency, TF over GST control)"
